The full ranking holds about 33,000 sequences; the median of “E-score (-0.5 to 0.5)” is about -0.035, and the highest 2% start at about 0.34. Many of the other results were omitted from the sample, so the highest values are more common in it than they were.
Molecular target: T1, Mot3 (UniProt P54785)
T1 sequence: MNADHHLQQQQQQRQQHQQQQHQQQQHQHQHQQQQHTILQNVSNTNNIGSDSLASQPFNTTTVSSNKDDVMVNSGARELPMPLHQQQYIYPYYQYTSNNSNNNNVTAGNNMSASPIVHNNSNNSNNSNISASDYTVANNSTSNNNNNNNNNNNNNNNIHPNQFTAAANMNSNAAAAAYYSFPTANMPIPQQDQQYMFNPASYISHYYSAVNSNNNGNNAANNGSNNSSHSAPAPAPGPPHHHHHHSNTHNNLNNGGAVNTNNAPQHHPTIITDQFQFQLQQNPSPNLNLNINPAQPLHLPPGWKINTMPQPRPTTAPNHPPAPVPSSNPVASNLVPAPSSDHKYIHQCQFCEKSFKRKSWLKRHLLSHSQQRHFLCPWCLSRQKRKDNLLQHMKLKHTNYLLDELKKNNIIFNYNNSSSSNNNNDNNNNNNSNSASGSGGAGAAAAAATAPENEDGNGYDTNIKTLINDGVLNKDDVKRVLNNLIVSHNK
Test: PBM E-score (8-mer binding enrichment) (E-score (-0.5 to 0.5)); higher = stronger / more preferred TF binding
Details: protein concentration: 200 nM; construct: GST-full length
Protocol: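 Universal 'all 10-mer' protein binding microarrays (Agilent AMADID 015681) probed with GST-tagged S. cerevisiae TFs (full-length or DBD) made by in vitro transcription/translation (PURExpress), about 100-200 nM. Bound TF was detected with fluorescent anti-GST. Each ungapped 8-mer (which stands for itself and its reverse complement) is scored by the PBM enrichment score (E-score), a modified Wilcoxon-Mann-Whitney statistic from -0.5 to +0.5, computed with the Universal PBM Analysis Suite. Scale: above 0.35 generally sequence-specific binding.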

| Sequence | PBM E-score |
| --- | --- |
| CGAGACCC | -0.0978 |
| AGTTCGCG | -0.0658 |
| AAGCGCAG | -0.124 |
| GAGTGTAA | 0.249 |
| AGTTCTCG | -0.137 |
| TTGTTAAA | 0.256 |
| ACCAGGCC | -0.0646 |
| ATACATGG | 0.374 |
| AAGGGTAT | -0.018 |
| ACATGAAG | 0.344 |
| CTGCTGCA | -0.0263 |
| ACCCGTGC | -0.0819 |
| AGAGGCCA | -0.274 |
| TAGGAGCA | 0.0656 |
| CTAGCAGC | -0.257 |
| AAAGGGCC | -0.132 |
| GGAGATAC | -0.137 |
| CGATTACG | 0.123 |
| AATGTAGA | 0.221 |
| AAGGAAAA | 0.417 |
| ACATGCCC | 0.21 |
| ACACAGGA | 0.295 |

| Sequence | PBM E-score |
| --- | --- |
| ACCTGCGA | 0.0659 |
| TAAAGGTA | 0.382 |
| CACGCGCC | 0.181 |
| AGATTACC | 0.157 |
| AAACAGCT | -0.268 |
| GTTGTAAA | 0.31 |
| GATTAACA | 0.338 |
| GTAAGGGA | 0.145 |
| AAATATAC | 0.0863 |
| CAGTTCCC | -0.174 |
| GAAAGGCC | -0.0302 |
| AAGCACCT | 0.0273 |
| AATACAAG | 0.313 |
| CTGCTTGC | 0.0147 |
| AAGCAATG | -0.0928 |
| GTTTTATA | 0.101 |
| CCGGCGAG | -0.369 |
| ACAGACGT | 0.119 |
| GCGCCTAC | 0.358 |
| ACATGCGT | 0.341 |
| AGTGTGCC | 0.355 |
| AGGCAAAG | 0.472 |

| Sequence | PBM E-score |
| --- | --- |
| GAGGGAAA | -0.199 |
| CCCGGTCG | -0.273 |
| AGGCACAA | 0.489 |
| ACCATGTC | 0.223 |
| AACGGCGG | -0.117 |
| TAAGGCTA | 0.129 |
| CAGAAAAC | 0.152 |
| AGGATACT | -0.12 |
| ACTAGGCC | -0.141 |
| TAAGGCAA | 0.472 |
| GAAGGAGC | -0.251 |
| CCCCCGCA | -0.214 |
| GAGATTGA | -0.0729 |
| AGGCATCA | 0.409 |
| CATTCCTA | -0.129 |
| TCAGGCAA | 0.483 |
| GAGGTACA | 0.192 |
| ATGGAAAA | -0.0018 |
| CCCTTGCC | 0.0298 |
| GCTTAACA | 0.229 |
| CATGTACA | 0.387 |
| TCAGGAAA | 0.394 |

| Sequence | PBM E-score |
| --- | --- |
| AGATGTTG | -0.102 |
| CGTGTATC | 0.262 |
| ATCAGGCC | -0.0425 |
| CACATGTC | 0.196 |
| TACGCAAA | 0.206 |
| AAGAGAAC | 0.0546 |
| CGCCTGAA | 0.297 |
| ATACATGC | 0.361 |
| ATCTACAA | 0.205 |
| AGATTACA | 0.354 |
| AGGAACGG | 0.463 |
| AGTGAGCC | -0.0781 |
| ACAGACTG | -0.0643 |
| CGGTACCC | -0.277 |
| CTAGAACC | -0.0352 |
| ATATGTTA | 0.284 |
| ATAGCGCA | -0.0413 |
| AGGAAACA | 0.391 |
| ATGGAAAG | 0.0416 |
| TACCTGCA | 0.403 |
| ATACATAC | 0.28 |

Source: the supplement of paper PMC3334620
